# Bioassay records from PubChem.
# CYP2C19 act = human CYP2C19 activators, primary screen, biochemical, luminescence; activation factor at 5 µM; 96,000 tested, under 10 active; recombinant CYP2C19, luciferin-H EGE luminescence; stronger effect = higher value; 0 = fully inhibited enzyme, 1 = untreated enzyme; AID 1025, 2008; Cytochrome P450 2C19 (Homo sapiens), P33261;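 active = activation factor of at least 2 at 5 µM in the primary screen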;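 note: 0 = wells with 2.5 mM tranylcypromine and 1 = vehicle-only wells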
# CYP2C9 act = human CYP2C9 activators, primary screen, biochemical, luminescence; recombinant CYP2C9, luciferin-H conversion; stronger effect = higher value; factor 1 = untreated enzyme, 0 = blocked; activation factor at 5 µM; actives 1.4% (n = 96,000); AID 1024, 2008;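 active = activation factor of 2 or more for CYP2C9 at a 5 µM dose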;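 note: 0 = sulfaphenazole-blocked wells and 1 = vehicle-only wells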
# Target sequence (P11712 whole entry, looked up): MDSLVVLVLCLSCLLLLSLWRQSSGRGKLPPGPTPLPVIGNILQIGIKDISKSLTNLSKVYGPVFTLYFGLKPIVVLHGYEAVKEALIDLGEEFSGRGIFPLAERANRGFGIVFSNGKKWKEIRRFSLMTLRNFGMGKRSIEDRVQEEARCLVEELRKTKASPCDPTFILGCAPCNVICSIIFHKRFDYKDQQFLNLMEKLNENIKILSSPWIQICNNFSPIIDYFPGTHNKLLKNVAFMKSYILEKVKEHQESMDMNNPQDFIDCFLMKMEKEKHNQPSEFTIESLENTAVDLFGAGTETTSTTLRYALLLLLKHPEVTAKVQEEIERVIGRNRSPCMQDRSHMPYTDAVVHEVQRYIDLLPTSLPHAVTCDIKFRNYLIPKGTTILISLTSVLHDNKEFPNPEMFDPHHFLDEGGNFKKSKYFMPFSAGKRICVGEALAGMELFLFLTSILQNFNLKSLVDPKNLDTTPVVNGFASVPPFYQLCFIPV
# PostGolgi yeast = phenotypic screen on post-Golgi transport, primary screen | inhibition, % at 10 µM | actives 0.9% (n = 98,000) | post-Golgi transport phenotypic cell assay;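 note: yeast cells grown in 1536-well plates; yeast grown about 18 h at 30C before absorbance read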
# PostGolgi ctrl = growth inhibition of yeast control strain, primary screen, counter-screen for post-Golgi transport modulator project | efflux-deficient yeast background strain, growth absorbance A615, 16 h | inhibition, % at 10 µM | actives 5% (n = 98,000) | AID 738, 2007
# CYP2C9 inh = blockers of cytochrome P450 2C9 activity – biochemical, luminescence, ADME assay, primary screen; inhibition, % at 5 µM; actives 20% (n = 96,000); AID 777, 2007; CYP2C9 Supersomes, luciferin-H conversion; P11712;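 active = blocking of liver enzyme CYP2C9 beyond about 50% at 5 µM, limit read from the data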
# CYP2C19 inh = blockers of cytochrome P450 2C19 activity – biochemical, luminescence, ADME assay, primary screen; CYP2C19 Supersomes, luciferin-H EGE luminescence, 30 min; P33261; inhibition, % at 5 µM; actives 21% (n = 96,000);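 active = CYP2C19 inhibition above a set limit at 5 µM in the primary screen, cut at about 50% in these data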;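 note: plate controls were negative control wells for no effect and 2.5 mM tranylcypromine positive control for full effect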
# Numbers without * were called inactive; . = not tested or not shown. The list is not random: actives were taken first. Their share in the collection is about 32%. Cut-off read from the data, not from the text of the source, unless noted: active = inhibition above about 30%; inactive = the rest.
SMILES,CYP2C19 act,CYP2C9 act,PostGolgi yeast,PostGolgi ctrl,CYP2C9 inh,CYP2C19 inh
COc1cc(OC)c(-c2nnc(-c3ccc(OC)c(OC)c3OC)o2)cc1OC,0.7,1.4,-5.6,14.7,-39.8,27.1
Cn1nccc1C(=O)c1ccc(Cl)cc1,0.4,0.8,4.3,19.7,22.7,58.1*
Cc1ccc2[nH]c(=O)c(CN(Cc3cccnc3)C(=O)c3ccncc3)cc2c1,0.1,0.2,-4.1,-3.0,80.0*,90.7*
CCOc1ccccc1-n1c(SCC(N)=O)nnc1-c1ccccc1,0.6,0.7,2.2,1.3,27.3,35.9
COc1ccc(OC)c(C(=O)c2nc3c(n2O)CCCCC3)c1,0.7,0.5,-11.7,-1.2,51.1*,33.5
CCSc1nnc(NC(=O)COc2ccccc2)s1,0.5,0.2,0.0,4.8,75.7*,53.1*
CCCCS(=O)(=O)/C=C\C=C/S(=O)(=O)CCCC,0.9,0.9,94.1*,27.1,9.7,14.2
Cc1c(Cl)cccc1NC(=O)CN1CCC(NC(=O)C2CCCCC2)CC1,0.8,1,-4.9,6.6,4.5,17.7
O=C(COC(=O)c1ccccc1)c1ccc(Br)cc1,0.4,0.9,-14.0,12.2,12.9,56.5*
O=C(C1CCN(S(=O)(=O)c2cccc3cccnc23)CC1)N1CCCC1,0.6,2.6*,23.3,0.9,-163.0,35.8
O=C(Nn1c(-c2ccc(F)cc2)nc2ccccc2c1=O)C1CCCCC1,0.5,0.4,-10.0,4.3,64.0*,45.2
COc1cc(/C=N/NC(=O)COc2ccc(Cl)cc2)ccc1OS(=O)(=O)c1ccc(C)cc1,0.6,0.4,1.1,16.8,64.5*,36.8
Cn1c(=O)n(CCc2ccccc2)c(=O)c2c1nc1n2CCCN1Cc1ccccc1,0.9,0.8,4.9,12.7,15.1,11.0
Cc1c(Br)c([N+](=O)[O-])nn1CC(=O)N1CCCc2ccccc21,0.9,0.6,18.4,29.6,37.6,12.9
COc1ccc(-c2nc(C)sc2CC(=O)O)cc1,.,.,7.4,8.0,.,.
CCCCN(NC(C)=O)c1nc(Cl)nc(NC(C)C)n1,1,1,-0.3,3.7,-1.6,-4.2
O=C(/N=C1\NC(=O)C(F)(C(F)(F)F)S1)NC1CCCCC1 (centres undefined),0.9,0.1,5.3,10.0,85.1*,7.0
CC1Cc2ccccc2N1C(=O)CCn1c(=O)oc2ccccc21 (centres undefined),0.1,0.2,-11.1,7.3,77.3*,94.0*
COc1ccccc1C1(O)CC2CCC(C1)N2S(=O)(=O)c1ccc(C(C)=O)cc1 (centres undefined),0.7,1.2,21.2,9.5,-18.8,29.7
Cc1ccc2c(c1)N(CC(=O)N(Cc1ccc3c(c1)OCO3)CC1CCCO1)C(=O)C(C)O2 (centres undefined),0.5,0.7,0.3,8.6,33.0,45.5
CCOC(=O)c1cnc2ccc(C)cc2c1Sc1ccccc1C(=O)OC,0.7,0.5,-6.8,-1.1,45.6,28.7
COCCn1c(C)cc(C(=O)CSc2nncn2-c2ccccc2)c1C,0.4,1,-1.4,1.4,0.8,56.8*
COC(=O)c1[nH]c2c(c1C)C(=O)CCC2,1.1,0.8,-3.0,3.4,16.6,-6.1
CCOC(=O)c1ccc(CSc2nnc(N)s2)cc1,0.3,0.3,20.3,2.0,65.0*,70.0*
CCOC(=O)N1CCC(NC(=O)C2CCCN(C(=O)N3CCOc4ccccc43)C2)CC1 (centres undefined),0.8,0.2,-5.9,10.3,79.6*,15.9
CCOC(=O)c1c(-c2ccco2)csc1N,0.5,0.8,2.6,7.4,20.9,47.1
COc1ccc(S(=O)(=O)N2C3CCC2CC(NC(=O)NC2CCCCC2)C3)cc1 (centres undefined),0.6,1.5,15.6,-5.8,-46.1,38.2
